What is called inhibition is the relative decrease from the control value, in per cent.

The structures appear in SMILES notation.

In assay [1] the target is Protein kinase C gamma type (Homo sapiens) (UniProt P05129). The note with it: at 1 µM.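 Further: each value is an averaged percent inhibition of the enzyme.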
Assay [2] addresses T1, Protein kinase C iota type (Homo sapiens) (UniProt P41743).
T1 sequence (whole entry): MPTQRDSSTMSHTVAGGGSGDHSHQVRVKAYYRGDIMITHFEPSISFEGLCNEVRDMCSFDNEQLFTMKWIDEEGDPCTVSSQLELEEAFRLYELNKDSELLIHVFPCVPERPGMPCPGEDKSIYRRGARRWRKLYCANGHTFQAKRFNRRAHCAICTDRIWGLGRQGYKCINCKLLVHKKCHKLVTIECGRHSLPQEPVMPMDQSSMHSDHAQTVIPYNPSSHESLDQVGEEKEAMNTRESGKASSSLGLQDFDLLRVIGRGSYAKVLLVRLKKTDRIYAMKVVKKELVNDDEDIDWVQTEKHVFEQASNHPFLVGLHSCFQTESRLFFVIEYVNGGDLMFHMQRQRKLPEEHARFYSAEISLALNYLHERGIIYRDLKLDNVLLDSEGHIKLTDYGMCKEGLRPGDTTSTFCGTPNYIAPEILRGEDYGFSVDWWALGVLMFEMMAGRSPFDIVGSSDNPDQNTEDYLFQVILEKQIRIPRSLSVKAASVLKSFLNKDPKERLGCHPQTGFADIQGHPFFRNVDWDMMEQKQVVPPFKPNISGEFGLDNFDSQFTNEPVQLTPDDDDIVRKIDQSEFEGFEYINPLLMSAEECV
The note with it: at 0.1 µM.

For assay [3], the target named is T1, Protein kinase C iota type (Homo sapiens). Conditions: at 1 µM.
The target of assay [4] is Protein kinase C theta type (Homo sapiens) (UniProt Q04759). The note with it: at 0.1 µM.
Chain of Protein kinase C theta type (Homo sapiens) (Q04759 whole entry, looked up): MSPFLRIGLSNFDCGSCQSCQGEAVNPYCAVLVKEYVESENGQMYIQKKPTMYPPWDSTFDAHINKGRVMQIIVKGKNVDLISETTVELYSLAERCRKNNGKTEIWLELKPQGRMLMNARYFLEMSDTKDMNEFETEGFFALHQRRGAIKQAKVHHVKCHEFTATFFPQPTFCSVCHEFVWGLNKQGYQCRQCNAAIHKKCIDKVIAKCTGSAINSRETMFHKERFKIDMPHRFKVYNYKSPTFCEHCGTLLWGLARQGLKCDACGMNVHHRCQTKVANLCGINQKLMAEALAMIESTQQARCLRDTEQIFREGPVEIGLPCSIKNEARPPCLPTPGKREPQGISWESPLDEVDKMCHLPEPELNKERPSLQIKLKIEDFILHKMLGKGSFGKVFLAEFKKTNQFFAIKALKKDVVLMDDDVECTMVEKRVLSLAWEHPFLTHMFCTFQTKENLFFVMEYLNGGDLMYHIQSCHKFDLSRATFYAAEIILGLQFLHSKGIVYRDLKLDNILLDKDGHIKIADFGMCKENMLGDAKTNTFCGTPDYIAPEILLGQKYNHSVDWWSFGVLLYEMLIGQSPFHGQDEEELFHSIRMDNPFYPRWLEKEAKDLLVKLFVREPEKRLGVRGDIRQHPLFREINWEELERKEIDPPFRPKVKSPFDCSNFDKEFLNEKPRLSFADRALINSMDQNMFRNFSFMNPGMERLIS
Assay [5] shares this target. Conditions: at 1 µM.
Assay [6] has as its target Protein kinase C beta type (Homo sapiens) (UniProt P05771). Conditions: at 0.1 µM.
For assay [7] the target is unchanged. Conditions: at 1 µM.
In assay [8] the target is T2, Serine/threonine-protein kinase D1 (Homo sapiens) (UniProt Q15139).
T2 sequence (whole entry): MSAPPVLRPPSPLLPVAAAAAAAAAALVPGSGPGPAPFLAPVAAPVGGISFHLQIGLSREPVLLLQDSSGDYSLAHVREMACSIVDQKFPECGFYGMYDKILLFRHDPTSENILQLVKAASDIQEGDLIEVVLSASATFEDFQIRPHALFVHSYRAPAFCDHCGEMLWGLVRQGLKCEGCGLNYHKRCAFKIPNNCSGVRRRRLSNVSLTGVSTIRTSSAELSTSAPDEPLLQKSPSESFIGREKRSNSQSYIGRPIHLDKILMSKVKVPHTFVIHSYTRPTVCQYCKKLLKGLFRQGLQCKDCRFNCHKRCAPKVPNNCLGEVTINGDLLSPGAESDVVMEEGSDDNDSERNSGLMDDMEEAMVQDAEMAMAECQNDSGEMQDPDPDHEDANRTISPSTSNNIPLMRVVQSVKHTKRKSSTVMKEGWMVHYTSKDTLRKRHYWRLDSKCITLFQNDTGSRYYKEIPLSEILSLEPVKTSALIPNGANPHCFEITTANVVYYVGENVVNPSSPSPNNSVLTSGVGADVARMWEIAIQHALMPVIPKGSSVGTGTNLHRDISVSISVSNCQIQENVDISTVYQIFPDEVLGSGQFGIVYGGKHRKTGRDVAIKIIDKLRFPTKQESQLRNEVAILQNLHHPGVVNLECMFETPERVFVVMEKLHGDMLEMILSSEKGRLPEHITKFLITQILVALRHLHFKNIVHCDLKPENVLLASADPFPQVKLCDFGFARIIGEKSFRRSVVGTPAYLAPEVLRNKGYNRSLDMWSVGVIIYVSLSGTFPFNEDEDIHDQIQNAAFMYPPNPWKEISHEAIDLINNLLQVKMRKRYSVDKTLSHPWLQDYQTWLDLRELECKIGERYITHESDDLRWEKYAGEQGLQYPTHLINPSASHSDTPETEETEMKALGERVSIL
The note with it: at 0.1 µM.

Assay [9] deals with T2, Serine/threonine-protein kinase D1 (Homo sapiens). Conditions: at 1 µM.
Assay [10] addresses T3, Serine/threonine-protein kinase D2 (Homo sapiens) (UniProt Q9BZL6).
T3 sequence (whole entry): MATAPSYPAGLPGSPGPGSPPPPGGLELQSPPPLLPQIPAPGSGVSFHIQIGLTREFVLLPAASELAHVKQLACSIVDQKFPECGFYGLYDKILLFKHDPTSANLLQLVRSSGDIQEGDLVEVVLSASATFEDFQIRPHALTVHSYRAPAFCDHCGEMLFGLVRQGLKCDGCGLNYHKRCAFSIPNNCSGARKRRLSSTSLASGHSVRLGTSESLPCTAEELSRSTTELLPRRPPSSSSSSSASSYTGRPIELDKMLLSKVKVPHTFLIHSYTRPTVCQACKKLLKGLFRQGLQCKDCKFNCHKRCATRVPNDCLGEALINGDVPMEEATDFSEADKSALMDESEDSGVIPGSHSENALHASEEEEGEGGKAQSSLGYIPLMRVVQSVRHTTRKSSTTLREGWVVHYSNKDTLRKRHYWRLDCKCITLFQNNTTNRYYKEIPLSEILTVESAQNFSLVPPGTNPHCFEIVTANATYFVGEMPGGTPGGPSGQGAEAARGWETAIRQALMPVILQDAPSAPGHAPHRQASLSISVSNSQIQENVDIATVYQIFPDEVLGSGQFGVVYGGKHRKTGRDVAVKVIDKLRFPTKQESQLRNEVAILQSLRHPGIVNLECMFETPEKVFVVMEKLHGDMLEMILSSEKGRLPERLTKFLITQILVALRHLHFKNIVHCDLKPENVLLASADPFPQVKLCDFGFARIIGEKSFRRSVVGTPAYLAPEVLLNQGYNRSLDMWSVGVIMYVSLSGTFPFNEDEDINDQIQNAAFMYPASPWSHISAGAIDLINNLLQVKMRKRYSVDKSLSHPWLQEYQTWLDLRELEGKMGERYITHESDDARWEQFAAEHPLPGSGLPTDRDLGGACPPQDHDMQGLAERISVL
Conditions: at 0.1 µM.

Chain of Protein kinase C beta type (Homo sapiens) (P05771 2-671 limits assumed): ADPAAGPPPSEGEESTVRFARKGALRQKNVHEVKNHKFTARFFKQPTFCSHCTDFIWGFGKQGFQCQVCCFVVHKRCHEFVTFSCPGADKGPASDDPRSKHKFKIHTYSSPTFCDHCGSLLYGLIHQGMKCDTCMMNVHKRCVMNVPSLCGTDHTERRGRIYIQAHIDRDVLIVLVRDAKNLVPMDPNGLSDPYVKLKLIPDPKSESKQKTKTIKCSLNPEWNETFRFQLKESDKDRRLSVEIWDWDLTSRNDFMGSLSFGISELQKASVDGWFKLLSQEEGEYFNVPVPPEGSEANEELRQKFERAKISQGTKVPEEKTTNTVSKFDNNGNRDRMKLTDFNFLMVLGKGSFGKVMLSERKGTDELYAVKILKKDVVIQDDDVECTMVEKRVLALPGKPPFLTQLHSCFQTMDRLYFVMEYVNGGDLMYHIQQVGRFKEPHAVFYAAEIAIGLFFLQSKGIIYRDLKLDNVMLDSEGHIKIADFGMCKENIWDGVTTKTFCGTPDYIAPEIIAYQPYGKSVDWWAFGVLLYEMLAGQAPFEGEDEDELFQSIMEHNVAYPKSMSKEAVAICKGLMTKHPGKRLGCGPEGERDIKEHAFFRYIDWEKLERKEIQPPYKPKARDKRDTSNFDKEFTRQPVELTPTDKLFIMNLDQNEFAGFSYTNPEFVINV

With `O=C(Nc1n[nH]c2nc(-c3ccco3)c(Br)cc12)C1CC1`, the inhibition in assay [1] came to 3.32%; in [2] it was 0.86%; in assay [3], 2.37%; in assay [4] it was 1.29%; in [5], 0.79%; in assay [6] it was 0.69%. In addition, the inhibition amounted to 1.19% in assay [7], 2.8% in [8], 5.78% in assay [9] and 3% in [10].
For `CCn1c(-c2nonc2N)nc2c(C#CC(C)(C)O)nc(CN3CCCC3)cc21`, the inhibition in assay [1] came out at 8.24%; in assay [2] it was 0.19%; in assay [3], 1.41%; in assay [4] it was 2.28%; in assay [5], 7.85%; in assay [6], 3.25%. Further, the inhibition in assay [7] turned out to be 6.65%; in [8], 1.55%; in [9], 5.93%; in assay [10] it was 1.71%.
On to `COc1ccc(-c2nn3ncccc3c2-c2ccnc(Nc3ccc(Cl)c(C(F)(F)F)c3)n2)cc1`, for which the inhibition in [1] was -0.57%; in [2], 0.28%; in [3], -1.6%; in [4] it was 1.56%; in assay [5] it was 2.55%; in assay [6], 0.91%. In addition, the inhibition turned out to be 0.81% in assay [7], 2.22% in [8], 3.95% in assay [9] and 2.47% in assay [10].
Turning to `CCn1c(-c2nonc2N)nc2cncc(C(=O)N3CCNCC3)c21`, the inhibition in [1] was 0.03%; in assay [2], 1.74%; in assay [3] it was 0.89%; in assay [4] it was 3.06%; in assay [5], 3.7%; in [6] it was 1.85%. The inhibition in assay [7] was 3.67%; in [8] it was 5.23%; in assay [9], 6.72%; in [10] it was 5.57%.
On to `Cn1cc(C=C2C(=O)Nc3cccnc32)c2ccccc21`, for which the inhibition in assay [1] is -0.93%; in assay [2], 0.27%; in assay [3] it was 1.58%; in [4], -0.39%; in assay [5], 0.22%; in [6] it was 0.8%. Besides, the inhibition in [7] was found to be 0.8%; in assay [8] it was 2.63%; in [9], 10.6%; in assay [10], 3.33%.
`COc1cc(C)c(NC(=O)CN(C)C)cc1Nc1nc(Nc2cccc(F)c2C(N)=O)c2cc[nH]c2n1`: the inhibition in assay [1] is 8.9%; in [2], -0.31%; in assay [3], 1.29%; in [4], 0.13%; in [5], 0.13%; in assay [6], 0.38%. Also, the inhibition in assay [7] amounted to 0.55%; in assay [8] it was 2.21%; in assay [9] it was 18.1%; in assay [10] it was 3.43%.
For `CC(=O)Nc1cccc(C#Cc2cncnc2Nc2ccc(OCc3cccc(F)c3)c(Cl)c2)n1`, the inhibition in assay [1] is 1.63%; in [2], 0.57%; in assay [3], -0.05%; in assay [4], 1.96%; in [5] it was 3.96%; in assay [6], 2.66%. Besides, the inhibition in [7] is 2.15%; in [8], -0.03%; in [9] it was -2.44%; in assay [10], -1.45%.
On to `NC(=O)c1ccc(-c2nc(-c3ccccn3)c(-c3ccc4c(c3)OCO4)[nH]2)cc1`, for which the inhibition in assay [1] is 3.47%; in assay [2] it was 0.81%; in assay [3], -0.05%; in assay [4], 0.77%; in [5], 1.31%; in [6], 1.96%. The inhibition in assay [7] worked out at 5.1%; in assay [8], 2.47%; in [9] it was 5.43%; in assay [10], 2.87%.
As for `CN(C)c1cc2c(Nc3ccc4nc(Cc5ccccc5)[nH]c4c3)ncnc2cn1`, the inhibition in assay [1] is 4.36%; in assay [2] it was 2.13%; in assay [3], 2.77%; in [4], 2.25%; in [5], 4.22%; in assay [6] it was 1.18%. Also, the inhibition in assay [7] came out at 3.96%; in assay [8], 4.29%; in assay [9] it was 6.67%; in assay [10], 5.21%.
For `Cc1ccc(NC(=O)c2ccnc(N3CCCC3)c2)cc1-c1ccc(C(=O)NCC2CC2)cc1`, the inhibition in assay [1] amounted to 2.77%; in [2], 2.01%; in assay [3] it was 3.68%; in assay [4], 1.28%; in assay [5], 3.17%; in [6], 1.24%. Moreover, the inhibition turned out to be 2.94% in assay [7], 3.07% in assay [8], 9.98% in assay [9] and 2.95% in [10].
As for `O=C1NC(=O)C(N2CCc3ccccc32)=C1c1ccc(Cl)cc1`, the inhibition amounted to 2.33% in assay [1]; 1.4% in assay [2]; 3.19% in [3]; 2.06% in assay [4]; 1.93% in assay [5]; 1.71% in [6]. The inhibition in [7] worked out at 1.65%; in assay [8] it was 3.74%; in [9] it was 5.59%; in assay [10], 4.57%.
For `CCCN1CCC=C(c2ccc(Nc3nc(Nc4ccccc4C(N)=O)c4cc[nH]c4n3)c(C)c2)C1`, the inhibition in [1] was 9.77%; in [2], 0.1%; in assay [3], 1.27%; in assay [4], 2.34%; in assay [5], 3.28%; in assay [6], 1.44%. In addition, the inhibition in assay [7] was found to be 3.5%; in assay [8], 33.8%; in [9], 71.3%; in assay [10], 25.1%.
In the case of `COc1cc(C=NNc2ncnc3c2cnn3-c2ccccc2)ccc1O`, the inhibition in [1] was found to be 12.4%; in assay [2], 1.32%; in assay [3] it was 5.26%; in assay [4], 0.44%; in assay [5], 0.62%; in assay [6], 1.72%. In addition, the inhibition in assay [7] amounted to 5.98%; in assay [8] it was 1.65%; in assay [9], 3.18%; in assay [10] it was 1.16%.
Turning to `CS(=O)(=O)Nc1ccc(N/C=C2\C(=O)Nc3ccccc32)cc1`, the inhibition was 0.03% in [1]; -1.38% in [2]; -0.98% in assay [3]; -1.09% in assay [4]; -0.74% in assay [5]; -1.02% in [6]. Besides, the inhibition in [7] is -0.85%; in assay [8] it was -2.24%; in [9], 3.18%; in [10], -0.04%.
`COc1cc2c(cc1Nc1nc(N3CCc4ccccc43)c3cc[nH]c3n1)N(C(=O)CN(C)C)CC2`: the inhibition in assay [1] is 5.19%; in [2] it was 1.44%; in assay [3] it was 3.35%; in [4], 1.03%; in assay [5], -0.74%; in assay [6], 1.14%. Further, the inhibition in assay [7] came to 1.29%; in assay [8], 1.69%; in assay [9], 3.76%; in assay [10], 1.71%.
Regarding `Fc1cccc(COc2ccc(Nc3ncnc4cc(-c5ccc[nH]5)sc34)cc2Cl)c1`, the inhibition in [1] stood at 2.69%; in assay [2], 1.76%; in assay [3], 1.59%; in [4], 0.25%; in [5], 2.17%; in [6] it was 0.99%. Moreover, the inhibition in assay [7] was 2.94%; in assay [8], -0.95%; in assay [9] it was -1.14%; in [10], -0.92%.

These data come from ChEMBL document CHEMBL1961873, “Compounds: GSK PKIS; Assays: Nanosyn kinase panel” (2012).
